Source: PubChem BioAssay (National Center for Advancing Translational Sciences (NCATS))
Sm TGR inh: qHTS Assay for the Inhibitors of Schistosoma Mansoni Peroxiredoxins; Schistosoma mansoni thioredoxin glutathione reductase (TGR), Q962Y6; purified TGR, DTNB reduction, TNB absorbance 405 nm; Potency, µM (top dose mostly 114 µM), for the others: top-dose activity change, negative = inhibition, most hits filed as inhibitors; 360,000 compounds, 3% hits; note: % is set by controls: 0 for no effect and ±100 for the full control effect; nearly all actives have a fitted effect of over 60% in size
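Kinetic colorimetric format: TGR-catalysed, NADPH-driven DTNB reduction monitored via TNB absorbance. Enzyme dispensed at 20 nM; compound exposure 15 min at room temperature before reaction start.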
LmPK inhibitor: qHTS Assay for Inhibitors of Leishmania Mexicana Pyruvate Kinase (LmPK) | Q27686 | purified LmPK, Kinase-Glo ATP luminescence, 1 h | Potency, µM (highest dose often 57.5 µM), for the others: at the highest dose activity change, negative = inhibition, most hits filed as inhibitors | 290,000 compounds, 0.37% hits; note: % is set by controls: 0 for no effect and ±100 for the full control effect
Target sequence (Q27686 whole entry, looked up): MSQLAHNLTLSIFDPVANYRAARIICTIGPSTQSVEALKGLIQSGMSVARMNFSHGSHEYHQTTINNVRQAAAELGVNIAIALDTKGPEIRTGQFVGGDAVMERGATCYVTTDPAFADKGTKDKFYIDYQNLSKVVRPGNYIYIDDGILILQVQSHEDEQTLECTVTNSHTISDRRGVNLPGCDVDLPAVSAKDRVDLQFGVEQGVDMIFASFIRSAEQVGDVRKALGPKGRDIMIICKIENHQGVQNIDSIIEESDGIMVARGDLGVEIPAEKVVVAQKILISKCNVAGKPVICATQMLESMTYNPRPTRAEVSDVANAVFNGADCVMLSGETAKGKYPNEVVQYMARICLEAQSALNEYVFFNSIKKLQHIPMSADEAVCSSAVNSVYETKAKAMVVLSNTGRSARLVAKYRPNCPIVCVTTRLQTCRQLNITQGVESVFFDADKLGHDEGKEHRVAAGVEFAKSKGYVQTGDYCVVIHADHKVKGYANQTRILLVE
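ATP generated from ADP (0.1 mM) and PEP (0.5 mM) by 0.1 nM LmPK over 1 h at room temperature (pH 7.2 imidazole buffer) was detected by coupled luciferase luminescence. Values were normalized to uninhibited and no-enzyme wells.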
Tb PYK inh: qHTS of Trypanosoma Brucei Inhibitors; AID 624173, 2012; 410,000 compounds, 0.12% hits; TbPYK enzyme, Kinase-Glo Plus ATP luminescence, 45 min; pyruvate kinase (Trypanosoma brucei), Q57TT1; Potency, µM (doses to about 76.8 µM), inactives show top-dose activity, negative = inhibition, actives largely listed as inhibitors; note: % is set by controls: 0 for no effect and ±100 for the full control effect; nearly all actives have a fitted effect of over 50% in size
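Enzyme and substrate buffer are dispensed first and compound is pin-transferred. ADP at 130 uM final then starts the reaction, which runs 45 min at room temperature. Detection reagent is added for 10 min before luminescence is imaged.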
SARS PLpro yeast: qHTS of Yeast-based Assay for SARS-CoV PLP | S. cerevisiae expressing SARS-CoV PLpro, growth rescue | Potency, µM (series often up to 32.9 µM), without a hit: at the top dose activity, positive = growth rescue, most hits filed as activators | 330,000 compounds, 0.19% hits; calls by dose curve; note: 0% is about no effect; nearly all actives have a fitted effect of over 55% in size
RE007 growth inh: qHTS Assay for Inhibitors of the HIV-1 protein Vpr. S. pombe RE007 Vpr strain, BacTiter-Glo ATP luminescence, 24 h. Potency, µM (top dose mostly 92.2 µM), inactives show top-dose activity change, negative = less growth, actives largely listed as inhibitors. 360,000 compounds, 0.21% hits; active = well fitted falling curve with a large enough effect; inconclusive = small, poorly fitted or top-dose-only effect; inactive = no such curve, though single readings can be large or run the other way; note: % is set by controls: 0 for no effect and ±100 for the full control effect; nearly all actives have a fitted effect of over 50% in size
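Fission yeast RE007 carrying one integrated HIV-1 vpr copy, seeded at OD 0.01 in PMG+AL medium with 23 nL pinned compound. Grown 24 h at 30 degrees; viability read by BacTiter-Glo luminescence after 5 min.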
NS1 function inh: qHTS Assay for Inhibitors of Influenza NS1 Protein Function | Potency, µM (series often up to 46.1 µM), for the others: top-dose activity, positive = more growth | 270,000 compounds, 0.4% hits; calls by dose curve; note: actives are rising curves; nearly all actives have a fitted effect of over 50% in size
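S. cerevisiae expressing influenza A NS1, grown in glucose, washed, then diluted 1:100 into pH 6.0 -URA galactose medium with 23 nl compound. Growth recovery read as OD600; NS1-free strain serves as control.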
Starred values were filed as active, the others as inactive; ? = inconclusive; · = no result shown; [ ] = dose if it differs, or a comment. The list is not random: actives were taken first. Their share in the collection is about 3.3%. Unless noted, calls come from the whole dose curve; as a rule, active = well fitted curve in the direction sought with a large enough effect; inconclusive = small, poorly fitted or top-dose-only effect, or another doubt; inactive = no such curve, though single readings can be large; an effect the other way counts as inactive or inconclusive. Potency is the fitted concentration of half-maximal effect.

SMILES | Sm TGR inh | LmPK inhibitor | Tb PYK inh | SARS PLpro yeast | RE007 growth inh | NS1 function inh
CCOC(=O)/C(C#N)=N/Nc1c(C)n(C)n(-c2ccccc2)c1=O | -7% | -2% | -2% | 0% | 6% | ·
CCCCc1ccc(-c2ccc(Br)cc2)nc1 | 0% | -11% | 3% | 8% | 15% | 2%
O=C(O)CCc1ccc(-c2cccs2)n1CCc1ccccc1 | 10µM* | 5% | -1% | 0% | -12% | 7%
CCC(C)NC(=O)Nc1ccc(Br)cc1 (stereo unspecified) | 13% | -2% | 1% | 0% | -18% | ·
O=c1c(C(c2ccc(Br)cc2)c2c(O)nc3n(c2=O)CCCS3)c(O)nc2n1CCCS2 | 2µM* | 3% | -2% | 0% | -14% | 4%
COc1cc(CN2CCCCCC2)cc(OC)c1 | 100µM* | 2% | 5% | 17% | -7% | 6%
CC1(C)COC(c2ccc(F)c([N+](=O)[O-])c2)=N1 | 50µM* | 5% | 1% | 18% | -4% | 9%
O=c1cc(CSc2nc3ccccc3[nH]2)c2ccccc2[nH]1 | -4% | 0% | 0% | 15% | 2% | -5%
O=C(Nc1ccc2c(c1)OCCO2)c1coc2ccccc2c1=O | -1% | 7.9µM* | ? | -18% | -11% | -1%
CC[C@H](C)/C=C(C)/C=C/C(=O)Cc1cc(O)c(C)c(O)c1C=O | 28µM* | 0% | 0% | -2% | 11% | -4%
CCCCOc1ccc(C(=O)N(Cc2ccc(N(C)C)cc2)Cc2ccco2)cc1 | 4% | · | -3% | · | · | ·
COc1ccc(NC(=O)c2ccc(-c3ccc(C)c4ccccc34)o2)cc1 | 45µM* | -4% | -10% | -10% | -7% | -20%
CS(=O)(=O)Nc1ccc(Nc2c3ccccc3nc3ccccc23)cc1 | · | · | · | · | · | -8%
COc1ccc(N(C)S(=O)(=O)c2cccc(C(=O)N3CCN(c4ccccc4)CC3)c2)cc1 | -17% | · | -2% | -4% | 2% | ·
Cc1cccc2sc(N(CCCN3CCOCC3)C(=O)CS(=O)(=O)c3ccc(F)cc3)nc12 | 2% | · | -2% | 0% | -15% | ·
Cc1ccc2c(c1)C1C=CCC1C(C(=O)O)N2 (stereo unspecified) | 0.71µM* | -8% | · | -13% | · | 8%
Nc1nonc1-c1nc2ccccc2n1CC(=O)Nc1ccccc1C(=O)O | 5% | · | 10% | · | · | ·
COc1ccc(C(=O)CCNc2ccc3c(c2)OCCO3)cc1 | 14µM* | 1% | -20% | 2% | ? | ·
Cc1ccc2cccc(OCC(=O)NCc3ccco3)c2n1 | 45µM* | 2% | 0% | 4% | -4% | -7%
Nc1cc(C(=O)O)[nH]c(=O)n1 | · | · | · | · | · | -4%
O=C(CCn1cccc1)N1CCc2ccccc21 | 25µM* | -3% | 0% | -2% | ? | -7%
CC(C)CC(NC(=O)/C(=C/c1ccco1)NC(=O)c1ccc(Br)o1)C(=O)O (stereo unspecified) | 45µM* | 11% | -8% | 1% | 4% | 4%
Cc1cccc(-n2c(=O)c3ccccc3n(Cc3ccc(F)cc3)c2=O)c1 | 4% | · | -4% | · | · | ·
COc1cc(-c2cccs2)cc(=O)c2c(C)oc(C)c12 | 40µM* | 1% | -5% | 9% | -3% | -13%
COc1ccc(Nc2oc(COc3ccccc3OC)nc2C#N)cc1 | 18µM* | -2% | -3% | 24% | 7% | 16%
SMILES | Sm TGR inh | LmPK inhibitor | Tb PYK inh | SARS PLpro yeast | RE007 growth inh | NS1 function inh
O=C(Nc1ccc(-c2nc3cccnc3s2)cc1)C1CCCO1 (stereo unspecified) | -4% | 14µM* | ? | -21% | -17% | -23%
O=C(NC(=S)NCCC1=CCCCC1)c1cncc(Br)c1 | -14% | 2% | -6% | 13µM* | 15% | 14%
O=C(CN1CCCc2ccccc21)N/N=C/c1ccccc1 | 0% | 5% | -4% | 8% | · | 0%
COc1ccc(N(C(=O)/C=C\C(=O)Nc2ccc(C)cc2)C(C(=O)NCc2ccco2)c2ccc(C)cc2)cc1 (stereo unspecified) | 45µM* | · | 4% | · | · | ·
Cc1ccccc1-c1noc(-c2cccnc2N2CCN(c3ccccc3)CC2)n1 | 3% | · | -11% | · | · | ·
Cc1ccc(CN2CCN(Cc3ccc4cc(F)ccc4n3)CC2CCO)o1 (stereo unspecified) | 18µM* | -1% | -3% | 1% | 0% | 0%
CCOC(=O)c1c(C)oc2nc(C)nc(NCc3ccc(F)cc3)c12 | 1% | · | -8% | · | · | ·
CSc1sc(C(=O)O)c2c1C(=O)CC(C)(C)C2 | · | · | -3% | · | · | ·
O=Cc1cccc(Oc2ccc([N+](=O)[O-])cc2[N+](=O)[O-])c1 | 45µM* | 4% | 1% | -3% | -14% | ·
Cc1ccccc1-c1nc(CS(=O)CC(=O)NC2CC2)c(C)o1 (stereo unspecified) | ? | 2% | 0% | 5% | -24% | 4%
Cc1cc(C)c2c(c1)C1C=CCC1C(c1ccc(S(=O)(=O)N3CCOCC3)cc1)N2 (stereo unspecified) | 1.6µM* | 0% | -11% | 0% | 9% | 29%
CCOC(=O)c1c(C)oc2c1c(C=NCc1ccccn1)c(O)c1ccccc12 | ? | 4% | -5% | -13% | -6% | -41%
OCCCc1nc2n(n1)C(c1ccccc1)C=C(c1ccccc1)N2 (stereo unspecified) | 25µM* | 1% | 2% | 17% | 10% | 9%
CCc1ccccc1NC(=O)N1CC(CC)Oc2ccc(Cl)cc21 (stereo unspecified) | -2% | · | 0% | · | · | ·
Cc1ccc(N2CC(C(=O)NCc3ccc(C)n3C)CC2=O)cc1 (stereo unspecified) | 40µM* | -5% | 1% | -1% | 11% | ·
CCOC(=O)c1ccc(-c2ccc(C=O)o2)cc1 | -31% | -5% | 0% | 0% | -22% | -86%
CC1=CCC2COC(c3ccc[n+](Cc4ccccc4)c3)C1C2 (stereo unspecified) | 35µM* | -4% | 2% | -7% | -15% | 1%
O=C(NC1CCCCC1)N1CCCC(c2nc(-c3cccs3)no2)C1 (stereo unspecified) | 0% | -1% | 0% | -7% | 1% | -2%
Cc1csc(NC(=O)/C=C/c2ccco2)n1 | 50µM* | -10% | -7% | 18% | 4% | 7%
O=c1c2sc3ccccc3c2n(Cc2ccc(F)cc2)c(=O)n1Cc1ccco1 | 0% | · | -9% | · | · | ·
CCOc1ccc(CCNC(=O)CCS(=O)(=O)c2ccc(C)cc2)cc1OCC | 32µM* | 0% | 4% | -2% | -6% | -4%
